Only some compounds are listed: those with a hit (about 7.2% of all), similar ones and a draw of the others.
ALR inh: inhibitors of human ALR sulfhydryl oxidase, primary screen, biochemical, H2O2 detection, HRP-luminol luminescence, single point | FAD-linked sulfhydryl oxidase ALR (Homo sapiens), P55789 | purified ALR, DTT oxidation | inhibition, % (test concentration not listed) | 3.8% of 290,000 active | AID 485317, 2010;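 active = mean replicate inhibition above about 79%, with every replicate also reaching it, limit read from the data; inconclusive = only one of the two criteria met; inactive = mean below limit and not every replicate reaching it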
Target sequence (P55789 whole entry, looked up): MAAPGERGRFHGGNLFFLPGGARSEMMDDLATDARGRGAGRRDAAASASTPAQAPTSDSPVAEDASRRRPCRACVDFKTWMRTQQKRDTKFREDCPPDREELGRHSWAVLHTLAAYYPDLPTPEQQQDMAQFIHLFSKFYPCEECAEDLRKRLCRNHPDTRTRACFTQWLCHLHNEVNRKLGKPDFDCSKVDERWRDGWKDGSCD
Mot1-301 SUMO: yeast Mot1-301 growth rescue at high temperature, primary screen, SUMOylation pathway inhibitor project, S. cerevisiae, ATP luminescence, 38.5C. S. cerevisiae Mot1-301 growth rescue; percent above DMSO median, 100 means doubled. growth rescue, % at 18.8 µM. 1% of 320,000 active;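 active = every valid replicate shows activation above 250% relative to neutral control wells; inactive = the rest, any valid replicate at or below 250%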;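 also: OY570 slx delta 5 strain wells were the positive control but not used for scaling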
Efflux pump inh: inhibitors of Candida efflux pumps in yeast, primary screen, S. cerevisiae, Nile Red, multiplex; S. cerevisiae Candida pump triplex; inhibition, % at 10 µM; AID 485275, 2010; 0.44% of 330,000 active;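 active = plate passing quality check with inhibition over a set limit, or well fluorescence over plate mean plus 4 SD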;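 also: Nile Red retained in pooled yeast measured as flow cytometry median fluorescence; 0% = buffer negative control and 100% = Enniatin B positive control; higher means more Nile Red kept so more efflux inhibition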
VLA-4 inh: inhibition in human VLA-4 binding assay, primary screen, VLA-4 allosteric modulator project, MLPCN library, flow cytometry, VLA-4 expressing cells. ligand binding flow cytometry. 0.2% of 330,000 active. Integrin alpha-4 (Homo sapiens), P13612. inhibition, % (about 7 µM as worked out from the volumes in the protocol); in the data active = inhibition above about 50%
Bfl-1 A1 inh: caspase 3/7 activation in MEF A1-2A-BIM cells, primary screen, A1 inhibitor project, cell-based, luminescence, HTS; Caspase-Glo 3/7 luminescence, 3 h; percent of clofoctol response, vehicle zero; caspase activation, % (test concentration not listed); 0.066% of 330,000 active; AID 2462, 2010;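 active = over half of replicate activation scores above 10%, or exactly half above 10 with the replicate mean above 10; inconclusive = replicate mean below 10 yet half the replicates above 10; inactive = over half of replicates below 10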
AHR act: AHR activators, primary screen, cell-based, luminescence, luciferase reporter, human; AHR-responsive luciferase reporter cells; 2.5% of 320,000 active; activation, % at 5 µM; Aryl hydrocarbon receptor (Homo sapiens), P35869; in the data active = activation above about 47%;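 also: 0% = vehicle wells and 100% = reference agonist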
An asterisk follows results filed as active; ? = inconclusive; . = no result given.

SMILES | ALR inh | Mot1-301 SUMO | Efflux pump inh | VLA-4 inh | Bfl-1 A1 inh | AHR act
O=C(Nc1ccc2c(c1)C(=O)NC2=O)c1cccc(C(F)(F)F)c1 | -1 | 166 | 0 | 17 | 1 | 53*
CCCOC(=O)C(C)n1c(-c2ccccc2)nc2ccccc2c1=O (stereo not given) | 91* | -15 | 0 | 6 | 0 | 5
CCOC(=O)CSc1ccc(S(=O)(=O)N2CCCCC2)cc1[N+](=O)[O-] | -6 | -10 | 0 | 11 | 0 | 1
O=C(CSc1nc2[nH]ncc2c(=O)[nH]1)NCCc1ccccc1 | -1 | -11 | 0 | 7 | 1 | 78*
CCn1ncc(C(=O)Nc2cccc(Cl)c2)c1C | -8 | 159 | 0 | 23 | -5 | 79*
COc1cc(NC(=O)c2cccc(C)c2)c(Cl)cc1[N+](=O)[O-] | . | -3 | 0 | 15 | 0 | -10
COC(=O)C/C(O)=C(/N=Nc1cccc(C(F)(F)F)c1)C(=O)OC | -23 | 197 | 0 | -1 | 0 | 0
O=C(COc1ccccc1)Nc1c2c(nn1-c1ccccc1)CS(=O)C2 (stereo not given) | 0 | 223 | -1 | 3 | 0 | 56*
CC[C@@H]1C=C(C(=O)O)[C@H](c2ccc(Cl)cc2)N1S(=O)(=O)c1ccc(C)cc1 | . | . | 0 | -40 | . | -2
O=C(OC1CCOC1=O)c1cccc(S(=O)(=O)N2CCc3ccccc3C2)c1 (stereo not given) | 9 | 17 | 0 | 15 | 0 | 1
COc1ccc(S(=O)(=O)N2CCOCC2)cc1NC(=O)COC(=O)C1CC2CCCC(C1)C2=O (stereo not given) | 3 | 180 | 0 | -9 | 1 | -1
CCOC(=O)c1c(-c2ccc(C)o2)csc1NC(=S)NC(=O)N(C)C | -1 | 0 | 0 | -79 | 1 | 57*
COc1cc(N=Nc2ccccc2C(=O)O)ccc1O | 98* | 11 | 1 | 20 | -1 | 3
Cc1ncn(-c2ccc(C(=O)Oc3ccccc3)cn2)n1 | -3 | -12 | 0 | 3 | 0 | -1
COc1cc(/C=C2/C(=N)N3N=C(CC(=O)N4CCOCC4)SC3=NC2=O)ccc1OC(C)c1ccccc1 (stereo not given) | 12 | -2 | 0 | 26 | 0 | -1
C=CCSC1=N/C(=C\c2cc(OCC)c(OC(C)=O)c([N+](=O)[O-])c2)C(=O)S1 | 98* | -13 | 0 | 6 | 0 | 2
CC(OC(=O)c1ccc(-c2ccc(O)cc2)cc1)C(=O)NC1CCCCC1C (stereo not given) | 34 | 750* | 0 | 5 | -1 | 0
CCCNC(=O)COC(=O)c1n[nH]c2ccccc12 | -7 | -1 | 0 | 1 | 0 | 4
O=C(C[C@H]1C/C=C\C[C@H](NC(=O)OCC2c3ccccc3-c3ccccc32)C(=O)OC[C@H](Cc2ccccc2)NC1=O)N[C@H](CO)Cc1ccccc1 | -4 | 12 | 0 | 6 | 0 | 0
CCN(CC)CCn1c2c(c(SCC(=O)Nc3ccccc3Cl)nc1=O)CCCC2 | -16 | -21 | 0 | 11 | 0 | -1
CC(C)c1ccccc1NC(=S)NCCCn1ccnc1 | 87* | 191 | 0 | -1 | 0 | 27
COc1ccc(S(=O)(=O)NCCC(=O)N2CCCC2)cc1N(C)S(C)(=O)=O | -2 | -4 | 0 | 4 | 0 | 1
CC1CC2(CC(C)(C(=O)CSc3nc4ccccc4s3)OC2=O)C(=O)O1 (stereo not given) | 98* | 1 | 0 | 4 | -1 | 8
O=C1CN(C(=O)CNCc2cccc(Cl)c2)c2ccccc2N1 | -6 | -2 | 0 | -7 | 0 | -3
Cc1nc(SCC(=O)Nn2c(-c3ccccc3)nc3ccccc3c2=O)n[nH]1 | -5 | 52 | 0 | 0 | 0 | 74*
CCc1ccccc1NC(=O)c1sc2nc(C)cc(C)c2c1N | . | 2 | 0 | -2 | -1 | 67*
CC(=O)Nc1ccc(SCC(=O)Nc2cc(C)on2)cc1 | 99* | . | 0 | -3 | 1 | -3

High-throughput results deposited in PubChem BioAssay by several laboratories.
